Data as given in PubChem BioAssay (EPA / NIEHS).
Calls of active or inactive are those of the source. Rule for the calls: active = hit-call score of the fitted dose curve at least 0.9, where 1 is the maximum; inactive = score below 0.9.

What was measured:
Conditions in all cases: mRNA level, 48 h; actives raise or lower the signal
[1] = read-out: Interleukin 6 (IL6), IL6 (gene 3569); assay: LTEA_HepaRG_IL6: Life Technologies and Expression Analysis (LTEA) Assay for Interleukin 6 (IL6) using HepaRG (AID 2283509)
In short: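 HepaRG cells exposed in duplicate for 48 h to eight half-log concentrations, top 100 uM, in 0.5% DMSO serum-free induction medium. mRNA measured by qRT-PCR, normalized to ACTB, GAPDH and POLR2A. Bidirectional fit versus DMSO.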

[2] = read-out: Potassium channel subfamily K member 1 (KCNK1), KCNK1 (gene 3775); assay: LTEA_HepaRG_KCNK1: Life Technologies and Expression Analysis (LTEA) Assay for Potassium channel subfamily K member 1 (KCNK1) using HepaRG (AID 2283511)
In short: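 Differentiated HepaRG cells, 48 h exposure in serum-free induction medium with 0.5% DMSO; 8 concentrations, half-log from 100 uM, duplicate. KCNK1 mRNA by qRT-PCR, normalized to ACTB, GAPDH, POLR2A; bidirectional fit vs DMSO.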

[3] = read-out: Keratin 19 (KRT19), KRT19 (gene 3880); assay: LTEA_HepaRG_KRT19: Life Technologies and Expression Analysis (LTEA) Assay for Keratin 19 (KRT19) using HepaRG (AID 2283512)
In short: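 Gene-expression endpoint in the human liver line HepaRG after 48 h exposure to up to 100 uM test chemical with 0.5% DMSO vehicle; KRT19 mRNA by qRT-PCR, analyzed bidirectionally versus DMSO.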

[4] = read-out: JUN Transcription Factor, JUN (gene 3725); assay: LTEA_HepaRG_JUN: Life Technologies and Expression Analysis (LTEA) Assay for JUN Transcription Factor using HepaRG (AID 2283513)
In short: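 Differentiated HepaRG cells were exposed to chemicals for 48 h in serum-free induction medium, 8 concentrations from 100 uM in half-log steps, 0.5% DMSO vehicle, in duplicate. JUN mRNA was quantified by TaqMan qRT-PCR, normalized to ACTB, GAPDH, POLR2A.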

[5] = read-out: Lipase C (LIPC), LIPC (gene 3990); assay: LTEA_HepaRG_LIPC: Life Technologies and Expression Analysis (LTEA) Assay for Lipase C (LIPC) using HepaRG (AID 2283514)
In short: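 HepaRG cells, 48 h after plating, treated in duplicate for 48 h in serum-free induction medium over 8 half-log concentrations from 100 uM, 0.5% DMSO. LIPC mRNA by TaqMan qRT-PCR normalized to ACTB/GAPDH/POLR2A; bidirectional fit versus DMSO.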

[6] = read-out: Lipoprotein lipase (LPL), LPL (gene 4023); assay: LTEA_HepaRG_LPL: Life Technologies and Expression Analysis (LTEA) Assay for Lipoprotein lipase (LPL) using HepaRG (AID 2283515)
In short: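 Differentiated HepaRG cells, plated 48 h, then exposed 48 h in serum-free induction medium to 8 concentrations (top 100 uM, half-log steps) in 0.5% DMSO, duplicate. LPL mRNA measured by qRT-PCR, normalized to ACTB, GAPDH and POLR2A.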

[7] = read-out: MicroRNA 122 (MIR122), gene 406906; assay: LTEA_HepaRG_MIR122: Life Technologies and Expression Analysis (LTEA) Assay for MicroRNA 122 (MIR122) using HepaRG (AID 2283516); note: the transcript read is the microRNA miR-122
In short: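 Differentiated human HepaRG cells were exposed 48 h in serum-free induction medium to eight half-log concentrations (top 100 uM, 0.5% DMSO). Transcript level was measured by TaqMan qRT-PCR, normalized to ACTB, GAPDH and POLR2A, and fitted bidirectionally versus DMSO.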

[8] = read-out: matrix metalloproteinase-10 (MMP10), MMP10 (gene 4319); assay: LTEA_HepaRG_MMP10: Life Technologies and Expression Analysis (LTEA) Assay for matrix metalloproteinase-10 (MMP10) using HepaRG (AID 2283517)
In short: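 Differentiated HepaRG cells in serum-free induction medium exposed 48 h in duplicate to 8-point half-log series up to 100 uM in 0.5% DMSO. mRNA quantified by qRT-PCR, normalised to ACTB, GAPDH, POLR2A; bidirectional fit versus DMSO.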

[9] = read-out: MYC, MYC (gene 4609); assay: LTEA_HepaRG_MYC: Life Technologies and Expression Analysis (LTEA) Assay for MYC using HepaRG (AID 2283518)
In short: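 Cells are thawed, plated and cultured 48 h, then treated for 48 h with test chemicals (eight half-log concentrations from 100 uM, 0.5% DMSO vehicle). RNA is isolated and MYC expression quantified by qRT-PCR against three housekeeping genes.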

[10] = read-out: matrix metalloproteinase-3 (MMP3), MMP3 (gene 4314); assay: LTEA_HepaRG_MMP3: Life Technologies and Expression Analysis (LTEA) Assay for matrix metalloproteinase-3 (MMP3) using HepaRG (AID 2283519)
In short: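 HepaRG cells (~100,000/well) in serum-free induction medium were dosed in duplicate for 48 h with an 8-point half-log series from 100 uM, 0.5% DMSO. MMP3 mRNA was quantified by Fluidigm TaqMan qRT-PCR, normalized to three housekeeping genes.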

[11] = read-out: Paternally Expressed 10 (PEG10), PEG10 (gene 23089); assay: LTEA_HepaRG_PEG10: Life Technologies and Expression Analysis (LTEA) Assay for Paternally Expressed 10 (PEG10) using HepaRG (AID 2283520)
In short: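 Differentiated HepaRG cells, plated 48 h then switched to serum-free induction medium, were exposed in duplicate for 48 h to eight half-log concentrations topping at 100 uM in 0.5% DMSO. PEG10 mRNA was quantified by TaqMan qRT-PCR, normalised to ACTB, GAPDH and POLR2A.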

[12] = read-out: Protein phosphatase 2A (PPP2R4), PTPA (gene 5524); assay: LTEA_HepaRG_PPP2R4: Life Technologies and Expression Analysis (LTEA) Assay for Protein phosphatase 2A (PPP2R4) using HepaRG (AID 2283522)
In short: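 Differentiated HepaRG cells in serum-free induction medium were exposed in duplicate for 48 h to eight concentrations, top 100 uM with half-log dilutions, in 0.5% DMSO. PPP2R4 mRNA was quantified by TaqMan qRT-PCR, normalized to ACTB, GAPDH and POLR2A.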

[13] = read-out: Phosphatase and tensin (PTEN), PTEN (gene 5728); assay: LTEA_HepaRG_PTEN: Life Technologies and Expression Analysis (LTEA) Assay for Phosphatase and tensin (PTEN) using HepaRG (AID 2283523)
In short: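 HepaRG cells, 48 h after plating, exposed in duplicate for 48 h in serum-free induction medium to 8 half-log concentrations up to 100 uM (0.5% DMSO). PTEN mRNA by qRT-PCR, normalized to ACTB, GAPDH, POLR2A; bidirectional fit versus DMSO.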

[14] = read-out: solute carrier (SLC22A1), SLC22A1 (gene 6580); assay: LTEA_HepaRG_SLC22A1: Life Technologies and Expression Analysis (LTEA) Assay for solute carrier (SLC22A1) using HepaRG (AID 2283524)
In short: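 Differentiated human HepaRG cells in serum-free induction medium, exposed 48 h in duplicate to 8-point half-log series from 100 µM top in 0.5% DMSO. SLC22A1 mRNA by TaqMan qRT-PCR normalized to ACTB, GAPDH, POLR2A; bidirectional fit versus DMSO.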

[15] = read-out: Pyruvate Dehydrogenase Kinase 4 (PDK4), PDK4 (gene 5166); assay: LTEA_HepaRG_PDK4: Life Technologies and Expression Analysis (LTEA) Assay for Pyruvate Dehydrogenase Kinase 4 (PDK4) using HepaRG (AID 2283525)
In short: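 HepaRG cells plated 48 h, then switched to serum-free induction medium and exposed in duplicate for 48 h to 8 half-log concentrations from 100 uM in 0.5% DMSO. PDK4 mRNA measured by qRT-PCR, normalized to ACTB, GAPDH and POLR2A; bidirectional fit versus DMSO.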

[16] = read-out: NAD(P)H dehydrogenase [quinone] 1 (NQO1), NQO1 (gene 1728); assay: LTEA_HepaRG_NQO1: Life Technologies and Expression Analysis (LTEA) Assay for NAD(P)H dehydrogenase [quinone] 1 (NQO1) using HepaRG (AID 2283526)
In short: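 Differentiated HepaRG cells, plated 48 h and then switched to serum-free induction medium, were exposed in duplicate for 48 h to 8-point half-log concentrations up to 100 uM in 0.5% DMSO. mRNA measured by qRT-PCR, normalized to ACTB, GAPDH, POLR2A; bidirectional fit versus DMSO.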

[17] = read-out: Nuclear factor erythroid 2-related factor 2 (Homo sapiens) (UniProt Q16236); assay: LTEA_HepaRG_NFE2L2: Life Technologies and Expression Analysis (LTEA) Assay for Nuclear factor erythroid 2-related factor 2 (NFE2L2) Transcription Factor using HepaRG (AID 2283527);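 note: TaqMan qRT-PCR transcript level normalised to ACTB GAPDH and POLR2A housekeeping genes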
In short: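 Differentiated human HepaRG cells, serum-free induction medium, exposed 48 h in duplicate to eight half-log concentrations up to 100 uM in 0.5% DMSO. NFE2L2 mRNA by Fluidigm TaqMan qRT-PCR, normalised to ACTB, GAPDH, POLR2A; bidirectional change versus DMSO.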

[18] = read-out: succinate dehydrogenase complex iron sulfur subunit B (SDHB), SDHB (gene 6390); assay: LTEA_HepaRG_SDHB: Life Technologies and Expression Analysis (LTEA) Assay for succinate dehydrogenase complex iron sulfur subunit B (SDHB) using HepaRG (AID 2283528)
In short: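 A human HepaRG culture in serum-free induction medium received test chemicals for 48 h over an eight-point range capped at 100 uM. SDHB expression change was quantified by qRT-PCR.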

Measured: AC50

Nuclear factor erythroid 2-related factor 2 (Homo sapiens), sequence (Q16236 whole entry, looked up): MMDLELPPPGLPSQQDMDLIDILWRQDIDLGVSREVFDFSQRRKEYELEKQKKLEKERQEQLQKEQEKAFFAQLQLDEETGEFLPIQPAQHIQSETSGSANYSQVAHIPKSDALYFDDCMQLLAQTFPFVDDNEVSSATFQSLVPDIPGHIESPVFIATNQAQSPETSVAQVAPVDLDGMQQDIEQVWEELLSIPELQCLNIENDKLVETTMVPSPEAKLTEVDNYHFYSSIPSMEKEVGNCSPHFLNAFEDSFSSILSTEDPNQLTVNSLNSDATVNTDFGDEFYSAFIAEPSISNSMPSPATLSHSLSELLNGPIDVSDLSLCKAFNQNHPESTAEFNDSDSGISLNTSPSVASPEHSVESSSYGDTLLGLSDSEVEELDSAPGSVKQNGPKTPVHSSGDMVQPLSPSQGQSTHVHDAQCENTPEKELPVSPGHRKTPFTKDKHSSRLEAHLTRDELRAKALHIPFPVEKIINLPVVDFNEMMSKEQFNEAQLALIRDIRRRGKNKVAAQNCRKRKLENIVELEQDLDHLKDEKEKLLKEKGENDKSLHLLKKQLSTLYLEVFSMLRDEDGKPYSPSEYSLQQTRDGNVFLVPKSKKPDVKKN

O=C(O)c1cccc(Oc2ccccc2)c1
inactive: [1] | [2] | [3] | [4] | [5] | [6] | [7] | [8] | [9] | [10] | [11] | [12] | [13] | [14] | [16] | [17] | [18]
active: [15] 50 µM

Cc1ccc(O)cc1
inactive: [1] | [2] | [3] | [4] | [5] | [6] | [7] | [8] | [9] | [10] | [11] | [12] | [13] | [14] | [15] | [16] | [17] | [18]

CCOC(=O)c1ccc(C2CCC(NC[C@H](O)COc3ccc(O)c(NS(C)(=O)=O)c3)CC2)cc1 (some centres undefined)
active: [3] 2.04 µM
inactive: [1] | [2] | [4] | [5] | [6] | [7] | [8] | [9] | [10] | [11] | [12] | [13] | [14] | [15] | [16] | [17] | [18]
